Test results reported in PubChem BioAssay AID1445 (SRMLSC, 2008).
Among all 220,000 compounds or so, about 910 (0.41%) were called active. The sample as a whole holds a higher share of actives than the screen did. Results with a measured potency or affinity are listed apart. A number with no mark means an inactive call.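 How the source made its calls: active means primary inhibition above the hit cutoff, then over 50% inhibition at one or more dose response concentrations (cut at about 23% in these data, passing the limit was not always enough); inconclusive means conflicting primary data, or primary hits not chosen for dose response; inactive means low primary inhibition, or under 50% at every dose.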

Target: Aminopeptidase N (Plasmodium falciparum (isolate 3D7)) (UniProt O96935)
Sequence (O96935 whole entry, looked up): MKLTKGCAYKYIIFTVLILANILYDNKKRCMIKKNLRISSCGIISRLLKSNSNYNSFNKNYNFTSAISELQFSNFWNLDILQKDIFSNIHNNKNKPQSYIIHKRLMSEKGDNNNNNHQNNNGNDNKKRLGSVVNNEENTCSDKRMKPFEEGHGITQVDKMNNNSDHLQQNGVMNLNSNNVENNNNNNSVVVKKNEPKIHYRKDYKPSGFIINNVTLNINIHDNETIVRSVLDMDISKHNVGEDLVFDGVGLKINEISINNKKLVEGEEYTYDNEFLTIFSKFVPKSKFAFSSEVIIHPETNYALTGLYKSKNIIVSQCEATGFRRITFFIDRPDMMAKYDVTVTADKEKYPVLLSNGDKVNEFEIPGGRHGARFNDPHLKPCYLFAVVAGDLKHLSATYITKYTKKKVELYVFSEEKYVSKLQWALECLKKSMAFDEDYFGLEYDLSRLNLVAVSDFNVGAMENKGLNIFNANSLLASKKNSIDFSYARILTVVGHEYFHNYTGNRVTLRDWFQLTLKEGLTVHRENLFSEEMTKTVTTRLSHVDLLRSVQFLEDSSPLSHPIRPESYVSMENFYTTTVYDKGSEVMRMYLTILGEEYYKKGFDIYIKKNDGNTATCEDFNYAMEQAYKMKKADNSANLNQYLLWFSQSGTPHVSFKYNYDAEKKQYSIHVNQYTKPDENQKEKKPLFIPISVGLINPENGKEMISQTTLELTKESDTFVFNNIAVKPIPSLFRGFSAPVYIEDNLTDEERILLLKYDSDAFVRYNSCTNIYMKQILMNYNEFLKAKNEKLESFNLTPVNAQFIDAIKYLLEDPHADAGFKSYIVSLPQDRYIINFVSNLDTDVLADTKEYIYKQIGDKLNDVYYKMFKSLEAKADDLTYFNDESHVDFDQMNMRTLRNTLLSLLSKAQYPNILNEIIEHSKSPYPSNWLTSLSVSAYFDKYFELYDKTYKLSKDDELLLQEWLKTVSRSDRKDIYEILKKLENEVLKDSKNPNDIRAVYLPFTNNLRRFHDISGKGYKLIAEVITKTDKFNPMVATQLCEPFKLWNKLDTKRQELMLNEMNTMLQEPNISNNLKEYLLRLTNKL
Test: malaria alanyl aminopeptidase activity blockers – biochemical, fluorogenic H-Leu-NHMec substrate, 1536-well (AID 1445);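 further: plate controls were DMSO full reaction for no effect and no enzyme background for full effect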
Details: recombinant M1AAP, H-Leu-NHMec fluorogenic kinetic assay; at 30 µM, hits give high values unless noted

SMILES | inhibition
COc1ccc(NC(=O)C2CCCN(S(=O)(=O)c3cccc4cccnc34)C2)cc1OC (stereo not drawn) | 28.4% (active)
CC(C)C[C@H](NC(=O)c1[nH]cnc1C(=O)N[C@@H](C)C(=O)OC(C)(C)C)C(=O)OC(C)(C)C | -4.65%
CCOc1ccc(-n2c(C)cc(/C=C3/C(=N)N4C(=NC3=O)SN=C4S(C)(=O)=O)c2C)cc1 | 21.4%
C=CCn1c(CCNC(=O)c2ccccc2F)nnc1SCC(=O)Nc1nc(C)cs1 | -1.07%
CC(C)CN(CCOc1cccc(N2C(=O)C3=C(CCCC3)C2=O)c1)CC(C)C | 3.32%
O=C(Nn1c(Cc2ccccc2)nc2ccccc2c1=O)c1c(O)c2cccc3c2n(c1=O)CCC3 | -0.5%
CCOc1cc(C)c(C(C)C)cc1S(=O)(=O)n1ccc(C)n1 | -2.68%
NC(=O)Cn1c(=O)n(CCc2ccccc2)c(=O)c2c3c(sc21)CCCC3 | -0.91%
COc1ccc(C2CC(=O)C(C=NCCN3CCN(C(=S)Nc4ccccc4)CC3)=C(O)C2)cc1OC (stereo not drawn) | 12.8%
NS(=O)(=O)c1ccc(CCNC(=O)CSc2nc3ccsc3c(=O)n2CC(=O)O)cc1 | 2.18%
Cc1ccc(-c2[nH]ncc2/C=C(\C#N)C(=O)NC2CCCCC2)cc1 | 24.9% (active)
CCC(C)[C@H](NC(=O)NC1CC1)C(=O)O (stereo partly drawn) | 5.68%
O=C(N/N=C(\CC(=O)c1cccs1)C(F)(F)F)c1cccnc1 | 22.1%
C=CCn1c(CNC(=O)c2ccccc2F)nnc1SCc1nc2ccccc2c(=O)[nH]1 | 7.18%
CC(C)(C)c1ccc(C(=O)NNC(=O)c2ccc(Cl)cc2)cc1 | 0.45%
CCOC(=O)Cc1cc(=O)n2[nH]c(-c3ccc(Cl)cc3)cc2n1 | 7.9%
O=C1N/C(=N/O)S/C1=C/c1cccc([N+](=O)[O-])c1 | 13.8%
Cc1nn(-c2ccccc2)c(N)c1C1(O)C(=O)N(C)c2ccccc21 (stereo not drawn) | 1.69%
CCS(=O)(=O)N1CCC(C(=O)NCc2cccc(OC)c2)CC1 | -2.58%
O=C(CNC(=O)c1ccccc1)N/N=C/c1cn[nH]c1-c1ccccc1 | 4.33%
Cc1ccc(-c2cc(C(=O)O)c3ccccc3n2)c(C)c1 | 3.63%

SMILES | inhibition
Cc1ccc(NC(=O)c2cc([N+](=O)[O-])ccc2N2CCCC2)cc1 | 9.65%
O=[N+]([O-])c1ccc(-c2ccc(/C=N/c3c(-c4ccco4)nc4ccccn34)o2)cc1 | 27.6% (active)
COc1ccc(C(=O)C(/C=N/O)=N/Nc2ccc(F)cc2)cc1 | 4.27%
Cc1ccccc1OCC(=O)NNC(=O)Nc1ccccc1 | 11.5%
Cc1c(NC(=O)C(C)OC(=O)/C=C/c2ccccc2)c(=O)n(-c2ccccc2)n1C (stereo not drawn) | -2.48%
CN(CC(=O)Nc1ccc(N2CCOCC2)cc1)C(=O)COc1ccccc1F | 0.51%
CN1C(=O)C(C(=O)NC(C)(C)C)C2c3ccccc3OC13CCCCC23 (stereo not drawn) | 24.3% (active)
C[C@H](CCC(=O)O)[C@H]1CC[C@H]2[C@@H]3C(=O)C[C@@H]4CC(=O)CC[C@]4(C)[C@H]3CC(=O)[C@]12C | 7.14%
CCCCc1ccc(NC(=O)C(C)CC)cc1 (stereo not drawn) | 1.58%
Cc1ccc(C)c(N2CCN(C(=O)c3ccc(CSc4nc5ccncc5[nH]4)cc3)CC2)c1 | -6.94%
Nc1nc(COc2ccc3ccccc3c2)cs1 | -0.25%
CCCCNC(=S)NNC(=O)CCn1cc(C)cn1 | 4.21%
COC(=O)n1c(=O)oc2ccccc21 | 6.55%
CCCn1c(CNc2ccccc2O)nc2ccccc21 | 0.88%
COC(=O)c1c(N2C(=O)Nc3ccccc3N2O)sc2c1CCCC2 | 9.84%
COc1ccc(N/C(C)=C2/C(=O)C(=O)N(CCO)C2c2ccc([N+](=O)[O-])cc2)cc1 (stereo not drawn) | 23.9% (active)
Cc1ccc(Cc2cc(C)n[nH]c2=O)cc1 | 9.53%
CCOC(=O)c1ccc(NC(=O)CNS(=O)(=O)c2ccccc2)cc1 | 2.05%
CN(C1CCCCC1)S(=O)(=O)c1ccccc1 | -1.57%
Cc1ccc(N2C(=O)/C(=C\c3ccco3)SC2=S)cc1 | 2.77%
O=C(CNC(=O)c1cccc(Br)c1)N/N=C/c1cc(Br)cc(Br)c1O | 0.13%

SMILES | inhibition
COc1ccc(C(=O)NNC(=O)CSc2nnc(-c3cccnc3)n2C)cc1 | 10.3%
N#Cc1cc2c(nc1Cl)CCCC2 | 3.36%
CCOC(=O)c1oc2ccccc2c1CN1CCN(C)CC1 | 0.88%
O=C(CSc1nc(O)c(Cc2ccccc2)c(=O)[nH]1)N1CCOCC1 | 0.8%
CCOC(=O)c1cccc(Nc2ncnc3ccccc23)c1 | 6.34%
COc1cc(/C=C/C(=O)O)cc(S(=O)(=O)Nc2ccc3nc(C)sc3c2)c1OC | 3.42%
CCOc1ccccc1NC(=O)Nc1cnccn1 | 8.05%
Cc1cccc(C)c1OCC(=O)Nc1cccc(-c2nnc(-c3ccccc3)o2)c1 | 1.97%
CCOc1cc(/C=C2\SC(=Nc3ccccc3)N(c3ccccc3)C2=O)ccc1OCC(=O)O | 8.93%
COc1ccc(S(=O)(=O)Nc2nncs2)cc1 | -0.42%
CCOC(=O)Cn1c(=O)c2c(nc(N3CCOCC3)n2C)n(C)c1=O | 0.98%
O=C(c1cccc([N+](=O)[O-])c1)N1CCN(Cc2ccc3c(c2)OCO3)CC1 | 0.06%
Cc1ccccc1NC(=O)CSc1nnc(-c2ccoc2C)n1CCc1ccccc1 | 8.39%
CCNC(=S)N1CCC(NC(=O)c2ccco2)CC1 | -4.14%
Cc1nc(SCC(=O)O)c2oc3ccccc3c2n1 | 3.31%
COc1ccc(Cl)cc1C(=O)NNC(=O)c1nc2nc(C)cc(C)n2n1 | 0.99%
CC(C)CN(C(=O)COC(=O)c1ccccc1Sc1ccccc1C#N)C1CCS(=O)(=O)C1 (stereo not drawn) | -1.64%
CCCCN(CC)CCCNC(=O)c1cc2cc3ccc(OC)cc3nc2o1 | 29.5%
Cc1occc1C(=O)NCCCc1ccccc1 | 0.03%
COc1ccc(C(=O)ON=C2CCN(c3ccc([N+](=O)[O-])cc3)CC2)cc1 | 4.56%
O=C(c1cnn(-c2ccccc2)c1-n1cccc1)N1CCN(C2CCCCC2)CC1 | 2.13%
